The results in this text go back to PubChem BioAssay (NCATS).

Assay [1] concerns the target Cytochrome P450 1A2 (Homo sapiens) (UniProt P05177). Nature of the assay: p450-cyp1a2 (AID 410; calls by dose curve; further: potency means the concentration at half of the fitted maximal effect). An outline of the steps:
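Luminescent readout of luciferin formed from Luciferin-ME by human CYP1A2; data normalized against complete inhibition by 57 uM furafylline. Enzyme 20nM, substrate 100uM at Km, 100mM KPO4 buffer, 60 min reaction at room temperature.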

Assay [2] deals with Mitogen-activated protein kinase 10 (Mus musculus) (UniProt Q61831). In words: JNK3 AlphaScreen Assay (AID 530; active means well fitted curve in either direction with a large enough effect, not every such curve was filed as active;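 further: kinase came from lysate of stimulated human HepG2 cells; signal reports phosphorylation of biotinylated GST-cJun 1-79 at Ser73 with 10 µM ATP; series mostly up to about 57 µM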). An outline of the steps: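 Compound titrations were preincubated 15 minutes at room temperature with substrate, antibody and pre-activated JNK3-containing HepG2 lysate. Reactions were started with 10 uM ATP and stopped with EDTA-containing bead buffer for AlphaScreen detection.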

The target of assay [3] is 3',5'-cyclic-AMP phosphodiesterase 4B (Homo sapiens) (UniProt Q07343). Nature of the assay: qHTS Assay for Inhibitors of PDE-IV (AID 607; active means well fitted activation curve with a large enough effect in the main read-out, with a control signal flat, not every such curve was filed as active). An outline of the steps: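 Cell-based read-out of cAMP via a modified cyclic nucleotide-gated channel and membrane potential dye (535/590 nm) in HEK293 cells expressing PDE4 endogenously. Compounds tested up to 22.9 uM final; 100 uM RO 20-1724 reference.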
Sequence of 3',5'-cyclic-AMP phosphodiesterase 4B (Homo sapiens) (Q07343 whole entry, looked up): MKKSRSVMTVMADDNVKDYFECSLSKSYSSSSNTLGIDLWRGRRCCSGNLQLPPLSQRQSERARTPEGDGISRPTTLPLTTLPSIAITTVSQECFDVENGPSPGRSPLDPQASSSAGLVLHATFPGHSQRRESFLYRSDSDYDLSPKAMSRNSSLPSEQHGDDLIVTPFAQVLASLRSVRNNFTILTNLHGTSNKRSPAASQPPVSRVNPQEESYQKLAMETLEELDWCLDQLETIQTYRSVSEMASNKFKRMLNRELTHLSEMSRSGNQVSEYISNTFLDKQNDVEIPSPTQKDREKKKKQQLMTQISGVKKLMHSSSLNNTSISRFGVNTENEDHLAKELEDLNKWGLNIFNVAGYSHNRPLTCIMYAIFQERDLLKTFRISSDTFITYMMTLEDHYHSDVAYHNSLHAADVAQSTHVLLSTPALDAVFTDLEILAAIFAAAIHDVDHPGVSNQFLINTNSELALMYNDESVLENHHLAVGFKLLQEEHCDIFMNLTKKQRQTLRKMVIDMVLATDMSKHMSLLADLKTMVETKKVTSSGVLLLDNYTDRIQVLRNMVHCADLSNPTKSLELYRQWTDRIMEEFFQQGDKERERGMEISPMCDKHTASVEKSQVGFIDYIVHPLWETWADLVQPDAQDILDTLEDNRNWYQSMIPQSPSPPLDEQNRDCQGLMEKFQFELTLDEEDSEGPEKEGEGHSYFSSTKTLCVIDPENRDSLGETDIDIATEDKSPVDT

The target of assay [4] is Cytochrome P450 2C9 (Homo sapiens) (UniProt P11712). Nature of the assay: qHTS Assay for Inhibitors and Substrates of Cytochrome P450 2C9 (AID 883). Further: nearly all actives have a fitted effect of over 60% in size. Further: potency means the concentration at half of the fitted maximal effect. An outline of the steps: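 Luminescent read-out of deoxyluciferin hydroxylation, normalized to 57uM sulphaphenazole (AC100). Reaction: 10nM enzyme, 100uM Luciferin-H (equal to KM), 25mM KPO4, 10 min compound preincubation, then 60 min with NADPH regeneration, both at 37C.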
Sequence of Cytochrome P450 2C9 (Homo sapiens) (P11712 whole entry, looked up): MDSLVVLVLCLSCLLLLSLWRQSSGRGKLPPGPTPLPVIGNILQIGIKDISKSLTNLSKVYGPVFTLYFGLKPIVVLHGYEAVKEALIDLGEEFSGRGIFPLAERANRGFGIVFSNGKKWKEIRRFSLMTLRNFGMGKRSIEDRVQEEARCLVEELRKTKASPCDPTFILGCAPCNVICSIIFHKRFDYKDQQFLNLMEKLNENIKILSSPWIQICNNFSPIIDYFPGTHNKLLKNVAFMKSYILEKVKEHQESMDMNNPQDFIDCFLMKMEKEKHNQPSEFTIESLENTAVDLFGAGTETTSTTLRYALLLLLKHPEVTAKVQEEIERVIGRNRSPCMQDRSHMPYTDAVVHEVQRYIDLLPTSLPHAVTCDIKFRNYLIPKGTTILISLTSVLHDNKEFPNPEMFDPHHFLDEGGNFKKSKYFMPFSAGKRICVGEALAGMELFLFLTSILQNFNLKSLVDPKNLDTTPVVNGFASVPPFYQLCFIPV

The target of assay [5] is Cytochrome P450 3A4 (Homo sapiens) (UniProt P08684). Nature of the assay: qHTS Assay for Activators of Cytochrome P450 3A4 (AID 885). Further: nearly all actives have a fitted effect of over 65% in size. An outline of the steps:
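Signal was normalized against complete inhibition by 57 uM ketoconazole. The reaction used 20nM CYP3A4 with 25uM Luciferin-PPXE, 10-min compound preincubation and a 60-min NADPH-supported step at RT.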

For assay [6] the target is unchanged. Nature of the assay: qHTS Assay for Inhibitors and Substrates of Cytochrome P450 3A4 (AID 884). Further: potency means the concentration at half of the fitted maximal effect; nearly all actives have a fitted effect of over 50% in size. An outline of the steps: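 20 nM human CYP3A4 with 25 uM Luciferin-PPXE (at KM) in 200 mM KPO4, preincubated 10 min with compound; NADPH regeneration started a 60 min RT reaction. Luciferin detected by luminescence, normalized to 57 uM ketoconazole as full inhibition.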

For assay [7], the target named is Cytochrome P450 2C19 (Homo sapiens) (UniProt P33261). In words: qHTS Assay for Inhibitors and Substrates of Cytochrome P450 2C19 (AID 899). Further: nearly all actives have a fitted effect of over 60% in size. Further: potency means the concentration at half of the fitted maximal effect. An outline of the steps:
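Luminescence readout of luciferin formed from 10uM Luciferin-H EGE (KM level) by 5 nM CYP2C19 in 50mM KPO4. 60 min NADPH-driven reaction at 37C after 10 min compound preincubation; data scaled to 57uM ketoconazole inhibition.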

In assay [8] the target is Cytochrome P450 2D6 (Homo sapiens) (UniProt P10635). In words: qHTS Assay for Inhibitors and Substrates of Cytochrome P450 2D6 (AID 891). Further: nearly all actives have a fitted effect of over 60% in size. Further: potency means the concentration at half of the fitted maximal effect. An outline of the steps:
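Human CYP2D6 (5 nM) with 30 uM Luciferin-ME EGE (at Km) in 100 mM KPO4, compound preincubated 10 min, then NADPH regeneration system for 60 min at room temperature. Luciferin read by luminescence; normalized to 1.43 uM quinidine.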

Records with an inconclusive call do not appear. The source made the active and inactive calls. Unless noted, the call rests on the fitted dose curve; in most records, active means well fitted curve in the direction sought with a large enough effect; inconclusive means small, poorly fitted or top-dose-only effect, or another doubt; inactive means no such curve, though single readings can be large; an effect the other way counts as inactive or inconclusive.

Sequence of Cytochrome P450 2D6 (Homo sapiens) (P10635 whole entry, looked up): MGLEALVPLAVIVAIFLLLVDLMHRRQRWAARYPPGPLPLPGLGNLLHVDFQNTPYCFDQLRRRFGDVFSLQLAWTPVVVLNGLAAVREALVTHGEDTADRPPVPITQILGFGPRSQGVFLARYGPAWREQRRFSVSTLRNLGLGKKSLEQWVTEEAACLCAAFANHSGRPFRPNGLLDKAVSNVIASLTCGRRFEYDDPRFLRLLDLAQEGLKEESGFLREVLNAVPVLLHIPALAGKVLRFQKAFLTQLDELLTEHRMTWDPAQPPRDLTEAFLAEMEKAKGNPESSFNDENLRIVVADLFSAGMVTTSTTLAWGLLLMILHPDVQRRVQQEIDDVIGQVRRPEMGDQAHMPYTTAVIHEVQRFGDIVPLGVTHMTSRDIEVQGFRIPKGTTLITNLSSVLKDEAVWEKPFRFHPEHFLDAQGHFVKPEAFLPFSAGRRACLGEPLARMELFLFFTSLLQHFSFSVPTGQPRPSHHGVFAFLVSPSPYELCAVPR
Sequence of Cytochrome P450 3A4 (Homo sapiens) (P08684 whole entry, looked up): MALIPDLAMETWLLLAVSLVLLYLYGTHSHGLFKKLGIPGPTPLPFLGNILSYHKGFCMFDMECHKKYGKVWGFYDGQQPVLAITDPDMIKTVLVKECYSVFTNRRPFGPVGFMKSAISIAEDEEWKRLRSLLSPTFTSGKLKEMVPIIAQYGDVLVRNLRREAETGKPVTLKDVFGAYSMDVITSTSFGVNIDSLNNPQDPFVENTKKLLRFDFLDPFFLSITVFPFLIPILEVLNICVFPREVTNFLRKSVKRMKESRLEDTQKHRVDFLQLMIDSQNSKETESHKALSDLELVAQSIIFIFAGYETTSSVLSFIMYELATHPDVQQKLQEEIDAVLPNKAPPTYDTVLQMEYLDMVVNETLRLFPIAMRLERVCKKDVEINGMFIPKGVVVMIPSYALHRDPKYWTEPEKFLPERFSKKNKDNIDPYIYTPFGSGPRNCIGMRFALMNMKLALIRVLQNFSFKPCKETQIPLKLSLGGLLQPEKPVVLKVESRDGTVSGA
Sequence of Cytochrome P450 2C19 (Homo sapiens) (P33261 whole entry, looked up): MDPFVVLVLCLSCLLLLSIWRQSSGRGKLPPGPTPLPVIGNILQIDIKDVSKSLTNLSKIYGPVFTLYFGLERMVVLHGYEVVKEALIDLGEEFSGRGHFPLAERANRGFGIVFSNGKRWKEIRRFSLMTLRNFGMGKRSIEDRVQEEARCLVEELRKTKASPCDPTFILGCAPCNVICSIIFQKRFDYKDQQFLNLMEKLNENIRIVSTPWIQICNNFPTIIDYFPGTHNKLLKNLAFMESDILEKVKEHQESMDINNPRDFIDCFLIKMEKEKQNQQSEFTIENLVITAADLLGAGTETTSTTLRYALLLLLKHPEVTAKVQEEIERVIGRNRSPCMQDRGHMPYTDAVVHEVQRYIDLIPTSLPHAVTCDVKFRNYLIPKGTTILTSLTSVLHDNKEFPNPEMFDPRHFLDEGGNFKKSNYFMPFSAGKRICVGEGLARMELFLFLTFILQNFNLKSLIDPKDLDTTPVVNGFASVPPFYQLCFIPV
Sequence of Cytochrome P450 1A2 (Homo sapiens) (P05177 whole entry, looked up): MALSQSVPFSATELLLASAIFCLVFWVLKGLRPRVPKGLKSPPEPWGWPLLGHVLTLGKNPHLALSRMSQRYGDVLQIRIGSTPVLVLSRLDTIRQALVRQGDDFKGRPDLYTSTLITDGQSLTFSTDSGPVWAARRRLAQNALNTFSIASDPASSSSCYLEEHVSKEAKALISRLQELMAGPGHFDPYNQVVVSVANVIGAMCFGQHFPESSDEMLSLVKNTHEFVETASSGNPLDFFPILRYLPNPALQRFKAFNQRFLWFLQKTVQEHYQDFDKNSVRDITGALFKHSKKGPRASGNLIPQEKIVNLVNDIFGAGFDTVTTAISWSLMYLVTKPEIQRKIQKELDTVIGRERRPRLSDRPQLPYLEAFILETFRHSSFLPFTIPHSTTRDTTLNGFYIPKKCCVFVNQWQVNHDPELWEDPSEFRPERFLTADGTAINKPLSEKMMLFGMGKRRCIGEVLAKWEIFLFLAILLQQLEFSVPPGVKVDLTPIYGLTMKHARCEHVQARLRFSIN

In the case of `CC1=C(C(=O)OCc2ccccc2)C(c2ccc3ccccc3c2)NC(=O)N1CCCCCC(=O)O` (stereo not given), the Potency is 20 µM (active) in assay [1] and 7.94 µM (active) in assay [4]. In addition, the Potency result in assay [2], in assay [3] and in assay [5] was “inactive” throughout.
As for `COC(=O)[C@@]1(Cc2ccc(F)cc2)[C@@H]2[C@@H](CC(=O)[C@H]2CC(=O)C(=O)N(C)C)CN1C(=O)c1ccccc1`, the Potency entry in assay [1], in assay [2], in assay [3] and in assay [5] was “inactive” throughout. Further, the Potency in assay [6] is 6.31 µM (active).
In the case of `Cc1cc(CNC(=O)[C@@H]2C[C@H]2[C@@H](NP(=O)(c2ccccc2)c2ccccc2)c2ccccc2)nn1C`, the Potency entry in assay [1], in assay [2], in assay [3] and in assay [5] was “inactive” in each case. Also, the Potency in assay [6] is 0.398 µM (active).
Regarding `COC(=O)[C@@]1(Cc2ccc(F)cc2)[C@H]2c3cc(C(=O)N4CCCC4)n(Cc4c(CO)[nH]cc(C)c4=O)c3C[C@H]2CN1C(=O)c1ccccc1`, the Potency in assay [1] is 20 µM (active); in assay [6] it was 2 µM (active). Besides, the Potency result in assay [2], in assay [3] and in assay [5] was “inactive” throughout.
In the case of `O=C(Nc1ccc2ccccc2c1)[C@H]1C[C@@H]1[C@H](NP(=O)(c1ccccc1)c1ccccc1)c1ccccc1`, the Potency in assay [1] was 10 µM (active); in assay [4] it was 3.16 µM (active); in assay [6], 2.51 µM (active); in assay [7], 3.16 µM (active). Besides, the Potency entry in assay [2], in assay [3] and in assay [5] was “inactive” in each case.
Consider `C[C@@H](C(=O)NCc1cccc2ccccc12)[C@H]1C[C@]1(C)[C@H](NC(=O)OCc1ccccc1)c1ccccc1`, for which the Potency was 25.1 µM (active) in assay [1], 3.16 µM (active) in assay [4], 0.398 µM (active) in assay [6] and 2.51 µM (active) in assay [7]. In addition, the Potency result in assay [2], in assay [3] and in assay [5] was “inactive” each time.
As to `COC(=O)[C@@H]1C[C@H]1[C@@H](NC(=O)Oc1ccc(F)cc1)c1ccccc1`, the Potency in assay [1] is 3.16 µM (active); in assay [4], 3.98 µM (active). The Potency result in assay [2], in assay [3] and in assay [5] was “inactive” each time.
On to `CCCCCCN(C(=O)CCCCCN1C(=O)NC(c2ccc(-c3ccccc3)cc2)C(C(=O)OCc2ccccc2)=C1C)C(C(=O)NCCCC)c1ccc(OCC(=O)OC)c(C(=O)OC)c1` (stereo not given), for which the Potency in assay [1] was 12.6 µM (active); in assay [4], 0.158 µM (active). Also, the Potency result in assay [2], in assay [3] and in assay [8] was “inactive” throughout.
For the molecule `COC(=O)[C@@]1(Cc2ccc(F)cc2)[C@H]2c3cc(C(=O)N(C)C)n(CCCNc4ccc(C(F)(F)F)cc4Cl)c3C[C@H]2CN1C(=O)c1ccccc1`, the Potency entry in assay [1], in assay [2], in assay [3] and in assay [5] was “inactive” in each case. Further, the Potency in assay [6] was 1.58 µM (active).
With `CCC[C@@H]1C[C@@]1(CCC)C(NC(=O)c1cccs1)c1ccc(Cl)cc1` (stereo not given in full), the Potency in assay [1] is 10 µM (active); in assay [6], 6.31 µM (active). The Potency entry in assay [2], in assay [3] and in assay [5] was “inactive” each time.
Regarding `CCCCCC1=C2CNC(CC(C)C)(C(=O)OC)C=C2C(C)C1=O` (stereo not given), the Potency was 25.1 µM (active) in assay [1], 3.16 µM (active) in assay [4] and 5.01 µM (active) in assay [8]. Moreover, the Potency result in assay [2], in assay [3] and in assay [5] was “inactive” in each case.
`C[C@@H](C(=O)Nc1ccc2ccccc2c1)[C@@H]1C[C@@]1(C)[C@@H](NS(=O)(=O)c1ccc2ccccc2c1)c1ccccc1`: in assay [1], the Potency was 10 µM (active). Further, the Potency result in assay [2], in assay [3], in assay [4] and in assay [5] was “inactive” throughout.
As to `COC(=O)[C@@H]1C[C@H]1[C@@H](NC(=O)OCc1ccccc1)c1ccccc1`, the Potency in assay [1] was 0.2 µM (active); in assay [4], 20 µM (active); in assay [7], 2.51 µM (active). In addition, the Potency entry in assay [2] and in assay [3] was “inactive” throughout.
`COC(=O)[C@@]1(Cc2ccc(F)cc2)[C@H]2c3cc(C(=O)N4CCCC4)n(Cc4ccccc4)c3C[C@H]2CN1C(=O)c1ccccc1`: the Potency is 20 µM (active) in assay [1] and 3.98 µM (active) in assay [4]. Also, the Potency result in assay [2], in assay [3] and in assay [5] was “inactive” in each case.
Take `COC(=O)[C@@]1(Cc2ccccc2)[C@H]2c3cc(C(=O)N4CCCC4)n(Cc4ccc(S(C)(=O)=O)cc4)c3C[C@H]2CN1C(=O)c1ccccc1`: the Potency entry in assay [1], in assay [2], in assay [3] and in assay [5] was “inactive” each time. Also, the Potency in assay [6] is 3.16 µM (active).
With `COC(=O)[C@@]1(Cc2ccccc2)[C@H]2c3cc(C(=O)N4CCCC4)n(Cc4cc(F)cc5c4OCOC5)c3C[C@H]2CN1C(=O)c1ccccc1`, the Potency entry in assay [1], in assay [2], in assay [3] and in assay [5] was “inactive” in each case. Moreover, the Potency in assay [4] is 0.316 µM (active); in assay [6], 3.98 µM (active); in assay [7], 0.251 µM (active).
As to `Cc1nn(C)c(Cl)c1S(=O)(=O)N[C@@H](c1ccccc1)[C@]1(C)C[C@H]1[C@@H](C)C(=O)Nc1ccc2ccccc2c1`, the Potency in assay [1] was 5.01 µM (active); in assay [6] it was 1.26 µM (active). In addition, the Potency entry in assay [2], in assay [3] and in assay [5] was “inactive” throughout.
As to `NCCC[C@@H](CC(=O)N[C@@H]1CCNC[C@H]1C(=O)N[C@H](CC(=O)N[C@@H](CCC(=O)O)CC(=O)O)Cc1ccccc1)NC(=O)C[C@H](CO)NC(=O)[C@@H]1CCCC[C@H]1N`, the Potency result in assay [1], in assay [2], in assay [3], in assay [4], in assay [8] and in assay [7] was “inactive” throughout.
On to `COC(=O)[C@@]1(Cc2ccc(F)cc2)[C@H]2c3cc(C(=O)N4CCCC4)n(Cc4ccc(C)o4)c3C[C@H]2CN1C(=O)c1ccccc1`, for which the Potency in assay [1] is 10 µM (active); in assay [4] it was 3.98 µM (active); in assay [6] it was 3.16 µM (active); in assay [7] it was 5.01 µM (active). Moreover, the Potency result in assay [2], in assay [3] and in assay [5] was “inactive” in each case.
Take `C[C@@H](C(=O)Cc1ccc2ccccc2c1)[C@@H]1C[C@@]1(C)[C@@H](NP(=O)(c1ccccc1)c1ccccc1)c1ccccc1`: the Potency is 10 µM (active) in assay [1] and 3.16 µM (active) in assay [4]. Moreover, the Potency entry in assay [2], in assay [3] and in assay [5] was “inactive” in each case.
